# ALDH1A1 block: blocks purified human ALDH1A1 activity; Potency, µM (titrated, usually from 75.3 µM), inactives show at the highest dose activity, negative = inhibition, usual class: inhibitors; 220,000 compounds, 7.3% hits; AID 1030; Purified ALDH1A1, NADH fluorescence, propionaldehyde substrate; active means well fitted inhibition curve with a large enough effect, not every such curve was filed as active; inconclusive means small, poorly fitted or top-dose-only effect, or another doubt; inactive means no such curve, though single readings can be large or run the other way;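 further: plate controls were no enzyme wells and a reference inhibitor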
# Target sequence (P00352 whole entry, looked up): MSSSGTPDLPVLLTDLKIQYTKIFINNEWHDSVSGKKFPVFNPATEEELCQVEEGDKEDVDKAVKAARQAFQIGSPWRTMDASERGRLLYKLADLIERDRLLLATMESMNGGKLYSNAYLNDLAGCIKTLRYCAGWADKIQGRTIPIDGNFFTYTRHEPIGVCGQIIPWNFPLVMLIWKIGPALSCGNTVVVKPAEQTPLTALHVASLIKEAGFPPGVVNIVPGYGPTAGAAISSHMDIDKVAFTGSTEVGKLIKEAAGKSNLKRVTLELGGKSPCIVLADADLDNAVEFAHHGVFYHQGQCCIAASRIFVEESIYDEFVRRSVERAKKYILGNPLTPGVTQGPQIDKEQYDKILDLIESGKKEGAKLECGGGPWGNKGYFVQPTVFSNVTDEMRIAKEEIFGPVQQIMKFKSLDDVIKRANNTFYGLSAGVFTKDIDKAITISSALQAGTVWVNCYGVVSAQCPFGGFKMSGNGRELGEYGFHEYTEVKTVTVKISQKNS
# Tau fluor counter: counter-screen for tau fibril formation inhibitors | 280,000 compounds, 0.93% hits | tau K18 P301L Alexa594 fluorescence, heparin fibrillization | Potency, µM (titrated, usually from 57.7 µM), inactives show top-dose activity change, negative = decrease; further: nearly all actives have a fitted effect of over 55% in size
#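 Human K18 P301L tau (15 uM unlabeled plus 0.24 uM Alexa 594-labeled, final) in 100 mM sodium acetate pH 7 was mixed with compound and 20 uM heparin and incubated 6 hr at 37 C.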
# Tau fibril FP: blocks human tau fibril formation measured by polarization | 280,000 compounds, 0.39% hits | P10636 | Potency, µM (titrated, usually from 57.7 µM), without a hit: at the top dose activity, negative = inhibition, usual class: inhibitors | K18 P301L tau heparin fibrillization, Alexa594 FP, 6 h | AID 1468; further: nearly all actives have a fitted effect of over 55% in size
#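 Human K18 P301L fragment (15 uM unlabeled plus 0.24 uM Alexa 594-labeled) in 100 mM sodium acetate pH 7 with compound, aggregation induced by 20 uM heparin for 6 hr at 37 C. ThT (30 uM) added for 1 hr, then Alexa 594 FP read.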
# Tau fibril ThT: blocks human tau fibril formation measured by thioflavin T; P10636; recombinant tau K18 P301L, heparin-induced fibrillization, ThT fluorescence; Potency, µM (highest dose often 57.4 µM), for inactives: at the top dose activity, negative = inhibition, hits mostly inhibitors; 270,000 compounds, 2.1% hits; AID 1460; further: nearly all actives have a fitted effect of over 55% in size
#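 ThT emission at 510 nm, taken 1 hr after adding 30 uM dye, quantifies aggregates formed when 20 uM heparin acts on human tau K18 P301L for 6 hr at 37 C.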
# HPGD inh: HPGD (human) dehydrogenase inhibition; Potency, µM, for inactives: at the top dose activity change, negative = inhibition, hits mostly inhibitors; 150,000 compounds, 4.3% hits; purified HPGD, NADH fluorescence kinetic, PGE2 substrate; P15428; active means well fitted inhibition curve with a large enough effect, not every such curve was filed as active; inconclusive means small, poorly fitted or top-dose-only effect, or another doubt; inactive means no such curve, though single readings can be large or run the other way
# Target sequence (P15428 whole entry, looked up): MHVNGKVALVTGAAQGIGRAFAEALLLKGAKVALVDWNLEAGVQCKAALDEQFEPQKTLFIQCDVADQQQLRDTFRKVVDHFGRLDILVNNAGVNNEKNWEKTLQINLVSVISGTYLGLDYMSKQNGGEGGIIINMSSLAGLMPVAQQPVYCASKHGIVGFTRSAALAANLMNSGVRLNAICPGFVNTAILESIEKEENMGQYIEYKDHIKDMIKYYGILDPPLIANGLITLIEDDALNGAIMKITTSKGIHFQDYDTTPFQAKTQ
#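 NADH formation kinetics: reaction with 30 uM PGE2 and 1 mM NAD+ (final), 20 nM enzyme, Tris-HCl pH 8 with Tween 20, after 15 min compound preincubation at room temperature. Fluorescence change, last versus first of five reads.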
# NPSR antag: neuropeptide S receptor (human) antagonism, cAMP | AID 1461 | 220,000 compounds, 1% hits | CHO-NPSR cells, cAMP TR-FRET, antagonist mode | Q6W5P4 | Potency, µM (top dose mostly 38.3 µM), inactives show at the top dose activity change, negative = inhibition, hits mostly inhibitors; further: nearly all actives have a fitted effect of over 50% in size
# * hit, by the source's call; ? = inconclusive; · = not tested or not shown; [ ] = remark or other dose. Most compounds without a hit are left out; they make up all but 9.5% or so of the library. Unless noted, the call rests on the fitted dose curve; in most records, active means well fitted curve in the direction sought with a large enough effect; inconclusive means small, poorly fitted or top-dose-only effect, or another doubt; inactive means no such curve, though single readings can be large; an effect the other way counts as inactive or inconclusive. Unless noted, on the % scale 0 is the no-effect control and ±100 the full control effect; potency means the concentration at half of the fitted maximal effect.
SMILES,ALDH1A1 block,Tau fluor counter,Tau fibril FP,Tau fibril ThT,HPGD inh,NPSR antag
COC(=O)c1nnn(CC(=O)Nc2c(C)cccc2C)c1N,·,-5.6%,-2.8%,0.4%,·,·
FC(F)(F)c1cccc(NC(=S)Nc2cccc(NC(=S)Nc3cccc(C(F)(F)F)c3)n2)c1,25.1µM*,12.6µM*[quencher],20µM*,-3.1%,·,?
C=CCOc1ccc(/C=C2\SC(=S)N(C(C(=O)O)c3ccccc3)C2=O)cc1 (stereo not drawn),·,-4.1%,-5.6%,22.4µM*,·,-9.7%
CCc1c(C)sc(NC(=O)c2ccco2)c1C(=O)N1CCOCC1,22.4µM*,18.1%,1.3%,4.4%,?,-14.3%[46.1 µM]
Nc1n[nH]c(N)c1N=Nc1ccc(Cl)cc1,3.3%,-25.1%,16.6%,?,-7.0%,-20.2%
CCOc1ccc(NC(=O)C2CC(=O)N3CCCN=C3S2)cc1 (stereo not drawn),14.1µM*,-10.8%,0.5%,?,0.8%,-6.4%[46.1 µM]
O=C(Nc1ccc(-c2csc(Nc3ccc(Cl)cc3)n2)cc1)c1cc([N+](=O)[O-])cc(C(F)(F)F)c1,·,7.08µM*[quencher],?,?,·,5.6%
Cc1ccc(NC(=O)Cn2cccc2)c(Br)c1,-3.6%,-5.1%,1.4%,-6.2%,14.1µM*,3.9%[46.1 µM]
CCOC(=O)Cc1csc(NC(=S)NC(=O)c2ccccc2)n1,-18.0%,-14.9%,-6.9%,-4.4%,-7.7%,-10.3%
O=C(O)CCCN=C1NC2(CCCC2)Cc2ccccc21,4.8%,-2.3%,3.3%,-3.8%,2.8%,-10.7%[46.1 µM]
Cc1ccc(C)c(Sc2ccc(NC(=O)CCl)cc2)c1,0.891µM*,?,?,?,-10.9%,-14.6%
O=C(/C=C/c1ccco1)N1CCN(S(=O)(=O)/C=C/c2ccccc2)CC1,7.94µM*,0.2%,-0.1%,5.7%,·,-4.6%
CCOC(=O)C1CCCN(C(=O)c2ccc3c(c2)N(Cc2ccccc2)C(=O)c2ccccc2S3=O)C1 (stereo not drawn),20µM*,-9.7%,5.0%,?,·,-51.1%
COc1ccccc1N1CCN(C(=O)c2ccc(CN3CCc4ccccc4C3)cc2)CC1,-3.1%,-14.4%,-4.7%,?,-6.3%,-12.2%[46.1 µM]
N#CC1=C(N)N(c2ncn[nH]2)C2=C(C(=O)CCC2)C1c1ccccc1 (stereo not drawn),3.1%,1.2%,3.8%,-4.1%,·,8.6%
COc1ccc(NC(=S)NNS(=O)(=O)c2ccc3ccccc3c2)c(OC)c1,22.4µM*,-16.3%,-5.0%,?,·,0.1%
O=C(N/N=C/c1coc2ccccc2c1=O)c1cn(-c2ccccc2)nc1-c1ccccc1,3.16µM*,-22.5%,?,9.3%,-15.1%,-9.7%
Cc1nc(C)c(C(=O)NNC(=O)Nc2ccc(Cl)cc2)s1,·,0.1%,-4.0%,·,·,-1.2%
Cc1c(NC2=C(Cl)C(=O)N(c3ccccc3Cl)C2=O)c(=O)n(-c2ccccc2)n1C,35.5µM*,-10.5%,?,?,-7.6%,-25.5%
Cc1ccc2c(c1)c1c3n2CCN(C(=O)CN2CCN(C)CC2)C3CCC1 (stereo not drawn),?,-1.8%,8.9%,-13.4%,-15.4%,16.4%[46.1 µM]
COc1ccc(CNC(=O)c2cnc(C)cn2)cc1,?,7.4%,8.5%,-2.5%,25.1µM*,-12.5%[46.1 µM]
CCOC(=O)c1sc2ncn(C(C)C(=O)OCC)c(=O)c2c1C (stereo not drawn),4.9%,-1.6%,8.3%,-8.8%,-11.7%,-6.0%[46.1 µM]
COC(=O)c1ccc(CSc2nnc(-c3ccccc3)n2C)o1,-10.4%,6.6%,2.8%,-2.5%,·,2.5%
CCN(CC)CCNc1cc(C)nc2c1C(=O)C(=O)C=C2N1CCCCC1,-4.5%,-26.5%,?,8.91µM*,·,-33.7%
O=C(CO/N=C/c1ccccc1OC(F)F)NCc1ccco1,·,3.3%,7.2%,-1.6%,·,21.8%
SMILES,ALDH1A1 block,Tau fluor counter,Tau fibril FP,Tau fibril ThT,HPGD inh,NPSR antag
Cc1cc(-c2n[nH]c(=S)n2/N=C/c2cc([N+](=O)[O-])ccc2Cl)n[nH]1,?,-8.1%,-13.1%,-18.0%,25.1µM*,-17.3%
CC(C)c1ccc(NC(=O)C(c2ccccc2)N(Cc2ccco2)C(=O)CC2NC(=O)NC2=O)cc1 (stereo not drawn),7.94µM*,-9.7%,-1.7%,-10.2%,·,-10.5%
O=C1C2CC=C(Cl)CC2C(=O)N1CC1OCCc2ccccc21 (stereo not drawn),?,-13.2%,4.4%,-8.2%,-19.7%,?
CC(=O)NCc1ccc(C(=O)CCl)s1,0.141µM*,-7.7%,3.3%,?,·,-12.9%
O=C(CSC1=Nc2ccccc2N=C(c2ccc(F)cc2)C1)NCc1ccc(Cl)cc1,·,-17.1%,-2.6%,-7.4%,·,·
CCCCOc1ccc(C(=O)CCN2CCOCC2)cc1,0.282µM*,-10.3%,?,?,·,7.6%
Cc1ccc(SCCC(=O)NCc2ccco2)cc1,-14.4%,2.8%,2.3%,0.0%,28.2µM*,-7.2%[46.1 µM]
Cc1cc(NC(=S)Nc2cccc3ccccc23)n[nH]1,6.31µM*,-3.3%,-0.3%,1.6%,·,-8.2%
CCOc1ccc(C2c3c(oc4cc(C)c(C)cc4c3=O)C(=O)N2CCCN(C)C)cc1OC (stereo not drawn),?,-4.2%,-7.3%,-20.6%,-19.3%,?
Cc1c(NC(=O)c2cc3c(s2)-c2ccccc2OC3)cccc1[N+](=O)[O-],14.1µM*,-3.6%,-6.0%,-4.0%,?,-17.5%
O=C(NCc1cccs1)C(=O)NCC1OCCCN1S(=O)(=O)c1cccs1 (stereo not drawn),14.1µM*,-3.0%,0.4%,-2.8%,·,4.4%
COc1ccccc1C(=O)Nc1ccccc1OCc1cc(=O)n2c(C)csc2n1,·,-24.8%,-7.2%,-5.5%,·,·
CCOc1ccc(C(=O)OCCN(CC)CC)cc1,-6.9%,-4.9%,-10.2%,-5.6%,-9.7%,2.8%[46.1 µM]
CCn1nnnc1-c1ccc(OC)c(S(=O)(=O)Nc2ccc(OC)cc2)c1,0.112µM*,-2.7%,-0.4%,-4.1%,-16.4%,-14.1%[46.1 µM]
CC(=O)NCCNc1nc(-c2ccc(C(=O)N(C)C)cc2)nc2ccccc12,17.4%,·,·,·,·,·
CCc1ccc(CN2C(=O)c3ccccc3C2C(=O)NCCc2ccc(OC)c(OC)c2)cc1 (stereo not drawn),·,3.0%,4.6%,6.3%,·,·
CSc1ccc(C(=S)N2CCN(C(c3ccccc3)c3ccccc3)CC2)cc1,2.38µM*,-8.8%,-1.7%,-3.4%,14.1µM*,-8.7%[46.1 µM]
COC(=O)c1c(NC(=O)CN2CCN(c3ccccc3Cl)CC2)sc(C)c1C,3.55µM*,-20.6%,-7.9%,?,-23.4%,-30.9%
O=C1C2CC=C(Cl)CC2C(=O)N1CC1Cc2ccccc2CO1 (stereo not drawn),22.4µM*,-18.5%,6.0%,?,22.4µM*,6.0%[46.1 µM]
CCn1c2ccccc2c2nnc(SCCCn3c(=O)[nH]c4ccccc43)nc21,3.1%,-8.3%,5.0%,-12.9%,·,?
